# Experimental data from PubChem BioAssay AID1578 (Sanford-Burnham Center for Chemical Genomics, 2009).
# Out of some 290,000 compounds screened, about 3,000 (1%) were called active. Many of the other results were omitted from the sample, so actives are more common in it than they were. Unmarked numbers belong to inactive results. No stated cut-off is given here; in the data, active means inhibition mostly above about 36% (no sharp cut-off); inactive means mostly below about 34%.
# Experiment: inhibition of NOD1-driven NF-kB reporter – cell-based, luminescence, uHTS, primary screen (AID 1578);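 further: HEK-293T reporter cells stimulated with the NOD1 agonist gamma-tri-DAP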
# Settings: NOD1-driven NF-kB luciferase reporter cells, at 4 µM, stronger effect = higher value
row,Compound,inhibition
1,Cc1nc2c(c(=O)n1Cc1ccccc1Cl)c1nc3ccccc3nc1n2Cc1ccco1,17.8%
2,Cc1csc(N/N=C/c2ccccn2)n1,8.7%
3,CC(Cl)C(=O)c1c[nH]c2ccccc12 (stereo unspecified),-10.4%
4,CCOc1ccc(C(=O)/C=C/c2ccc(OC)c(OC)c2)cc1,51.4%
5,CCCCCCCCSc1nnc(/N=C/N(C)C)s1,-11.4%
6,COc1ccccc1OCCCCN1CCC(C)CC1,-6.9%
7,CCc1ccc(/C=C(\Cl)c2nc3cc(Cl)ccc3c(=O)[nH]2)cc1,-10.4%
8,NC(=O)/C(=C/c1cccnc1)NC(=O)c1ccccc1,4.1%
9,COc1ccc(-c2csc(NC(=S)NC(=O)c3ccc(S(=O)(=O)N(C)C)cc3)n2)cc1OC,-1.9%
10,Cc1ccc(CNC(=O)C2CCN(c3nn4c(=O)cc(C)nc4s3)CC2)cc1,-23.9%
11,O=C(N/N=C/c1ccccn1)c1ccc(Br)cc1,103% (active)
12,CCCCn1c(SCC(=O)Nc2nnc(C)s2)nnc1-c1ccoc1C,8.6%
13,CC(C)N(C(=O)COC(=O)c1ccccc1C(=O)c1ccc(Cl)c([N+](=O)[O-])c1)C(C)C,-13.9%
14,Cc1c(CCO)c(=O)n2c([nH]c3ccccc32)c1C#N,1.6%
15,COc1ccccc1-c1cc(C(F)(F)F)nc(S(=O)(=O)CCCC(=O)Nc2cc(C)on2)n1,37%
16,O=[N+]([O-])c1ccc(Sc2n[nH]c(-c3ccncc3)n2)nc1,-10.2%
17,O=C(CCC(=O)Nc1cc(C(F)(F)F)ccc1Cl)N/N=C\c1cc([N+](=O)[O-])ccc1O,3%
18,Cc1ccc(NC(=S)NCC(O)c2ccccc2)c(C)c1 (stereo unspecified),-31%
19,Cc1ccc(-c2nc3ccc(Cl)cc3c(=O)n2O)cc1,1.3%
20,CCOC(=O)CC1C(=O)NCCN1C(=O)COc1ccc(C(C)(C)C)cc1 (stereo unspecified),-17.7%
21,CN(C)c1ccc(/C=C/c2ccc3ccccc3n2)cc1,59.1% (active)

row,Compound,inhibition
1,CN(CCO)c1cnccn1,-22.7%
2,O=C(CC1C(=O)NCCN1Cc1ccc(-c2ccccc2)cc1)NCCCn1ccnc1 (stereo unspecified),-4.4%
3,O=[N+]([O-])c1cccc(S(=O)(=O)Nc2ccc(S(=O)(=O)N3CCCC3)cc2)c1,-4%
4,Cc1ccc2[nH]c3c(c2c1)CCNC3=O,-41.5%
5,COc1cc(C(=O)NCCCc2nc3ccccc3n2Cc2cc(C)ccc2C)cc(OC)c1OC,68.1% (active)
6,COc1ccc(-c2[nH]ncc2CN2CCCC2c2nonc2C)c(F)c1 (stereo unspecified),-55.4%
7,Cn1nnnc1SCCNCc1ccccc1OCc1ccccc1Cl,-12.2%
8,CCn1c(=O)c(C(C)=O)c(O)c2ccccc21,-17%
9,COc1cccc(NC(=O)CC(=O)c2ccc([N+](=O)[O-])cc2)c1,-3.4%
10,COc1cc(OC)cc(C(=O)Nn2cc(C(=O)Nc3ccccc3F)c3ccccc3c2=O)c1,-16.8%
11,CCOc1ccc(-c2nc(N)ncc2-c2ccc(OC)cc2)c(O)c1,7.2%
12,COc1ccc2cc(C(=O)/C=C/c3cc(OC)c(OC)c(OC)c3)ccc2c1,52.7%
13,Cc1cccc(-c2nc(CS(=O)CC(=O)NC(C)CCc3ccccc3)c(C)o2)c1 (stereo unspecified),20.6%
14,CC(=O)NC1(c2ccccc2)CCN(c2cc(C)nc(-c3ccccc3)n2)CC1,52.2% (active)
15,CN1CCN(Cc2nc3c(c(=O)n(C)c(=O)n3C)n2CCCc2ccccc2)CC1,16.4%
16,COc1ccc(NC(=O)C2CC(=O)OC2c2ccccc2)cc1 (stereo unspecified),-23.5%
17,CCN1C=C(Cc2ccc(F)cc2)C2=C(C1)C(c1ccc(F)cc1)C(C#N)=C(N)O2 (stereo unspecified),21.1%
18,CCOC(=O)c1[nH]ncc1CN1CCCC(C(=O)c2ccc(C(C)(C)C)cc2)C1 (stereo unspecified),-29.3%
19,N/C(=N\O)c1cccc(CS(=O)(=O)c2ccccn2)c1,-7.5%
20,COc1ccccc1N1CCN(C(=O)c2sc3nc(C)nc(N4CCN(c5ccccn5)CC4)c3c2C)CC1,33.2%
21,CCN(CC)CCn1c(=N)n(CC(O)c2ccco2)c2ccccc21 (stereo unspecified),62% (active)

row,Compound,inhibition
1,O=C(c1ccc(F)cc1)C(CN1CCOCC1)c1ccccc1 (stereo unspecified),67.3% (active)
2,Cc1ccccc1NC(=O)c1ccc2nccnc2c1,-15.6%
3,CC1(C)CC(=O)C(C2=NC(C)(C)Cc3ccccc32)=C(O)C1,-9.1%
4,O=C1c2ccccc2C(=O)N1CCCC(=O)N1CCCc2ccccc21,-23.6%
5,CCOC(=O)N1CCc2c(sc(NC(=O)c3ccc(Cl)s3)c2C(N)=O)C1,85.3% (active)
6,O=C(CSc1nnc(-c2ccco2)o1)NC(=O)Cc1ccccc1,-4.5%
7,CC1=C(C(=O)OCc2ccccc2)C(c2ccccc2OC(F)F)NC(=O)N1 (stereo unspecified),11.1%
8,COc1ccc2[nH]c(C(=O)Nc3ncc(C)cc3Br)cc2c1,1.8%
9,N#C/C(=C(/O)COC(=O)CCc1ccc(S(=O)(=O)N2CCOCC2)cc1)c1nc2ccccc2[nH]1,93.4% (active)
10,CC(=O)c1c(C)[nH]c(C(=O)OCC(=O)Nc2ccccc2Cl)c1C,51.1% (active)
11,O=C(NCCc1ccccc1)C(=O)NCC1OCCCN1S(=O)(=O)c1cccs1 (stereo unspecified),-40.9%
12,COc1cc(/C=C/c2ccc3c(Br)cc(Br)c(O)c3n2)ccc1O,79.9% (active)
13,COc1cc2c(cc1OC)CN(CC(=O)Nc1ccc(C)c(S(=O)(=O)N3CCOCC3)c1)CC2,-14.6%
14,O=C(c1ccco1)N(Cc1ccccc1)c1cccc([N+](=O)[O-])c1,24%
15,Cc1cc(Cl)cc(C)c1OCCNCc1ccccc1,-43.1%
16,Cc1ccc(NC(=O)C2CCN(S(=O)(=O)c3ccc4c(c3)NC(=O)C(C)S4)CC2)cc1C (stereo unspecified),6.5%
17,CCOC(=O)C1CCCN(C(=O)COc2ccccc2F)C1 (stereo unspecified),-25.1%
18,Cc1ccc(NC(=O)Cn2ncc3c([nH]c4ccccc43)c2=O)cc1Cl,1.5%
19,O=C(CC1COc2ccccc2O1)Nc1ccccn1 (stereo unspecified),-29.1%
